Consider 13 compounds from PubChem BioAssay.

In experiment [1] the target is Albumin (Bos taurus) (UniProt P02769). Nature of the experiment: bovine serum albumin binders on microarray, profiling panel, artefact control for SMM control protein annotation, biochemical, small-molecule microarray, Alexa647 label, 635/667 nm fluorescence (AID 1118).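 Further: score merges 667 nm emission intensity and signal-to-noise per printed compound spot.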 To be noted: BSA-A647 binding, fluorescence 635 nm, higher = more signal.
Experiment [2] can be described thus: small-molecule microarray binders of probe aXIP, primary screen, biochemical, NeuroSMM set, 635/667 nm fluorescence (AID 1119).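 Further: probe is the protein aXip251-270 applied at 1 µg/mL to compound-printed slides; binding of probe to printed compounds measured as 667 nm fluorescence plus signal to noise.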 The note with it: higher = more signal, called active from +8 up or from −8 down.
A short description of experiment [3]: small-molecule binders of probe aNOTCH3, primary screen, biochemical, small-molecule microarray, 635/667 nm fluorescence (AID 1120).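 Further: probe is a biotin-tagged antibody raised against NOTCH3 rather than NOTCH3 protein; score merges spot fluorescence near 667 nm with spot signal to noise.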 The note with it: higher = more signal.
A short description of experiment [4]: small-molecule binders of probe aNOTCH2, primary screen, biochemical, small-molecule microarray, 635/667 nm fluorescence (AID 1121).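 Further: score merges feature fluorescence read at 667 nm with its signal to noise.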 To be noted: higher = more signal.
In experiment [5] the target is Carbonic anhydrase 2 (Homo sapiens) (UniProt P00918). Nature of the experiment: CAII small-molecule binders, profiling panel, biochemical, small-molecule microarray, Alexa647-labelled CAII (AID 1122). The note with it: CAII-A647 binding fluorescence, higher = more signal.
The nature of experiment [6]: COS7 lysate on small-molecule microarray, probe aHis, 635 nm (AID 1123).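 Further: z-score combines 667nm fluorescence intensity with signal-to-noise per printed compound spot.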 The note with it: COS7 cell lysate, fluorescence, higher = more signal.
Experiment [7] in a line: compound binding in COS7 lysate, probe aLAP1, primary screen, cell lysate, small-molecule microarray (AID 1124).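 Further: lysate comes from COS7 cells expressing LAP1 and is applied at 0.3 µg/mL; score merges spot fluorescence near 667 nm with signal-to-noise over triplicate slides.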 To be noted: probe aLAP1, fluorescence, higher = more signal.
The subject of experiment [8] is Sam68 (KHDRBS1). The experiment in a line: Sam68 small-molecule binders, primary screen, biochemical, small-molecule microarray, 635 nm fluorescence (AID 1125).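 Further: score merges 667 nm channel intensity with signal to noise over triplicate slides.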 To be noted: small-molecule microarray binding, higher = more signal.
Experiment [9] concerns Chordin-like protein 2 (CHRDL2). Nature of the experiment: CHRDL2 small-molecule binders, primary screen, biochemical, small-molecule microarray, 635 nm fluorescence (AID 1126).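 Further: printed compound slides probed with Chrdl2 protein at 4 µg/mL for 1 h at 4 C; score merges 667 nm emission intensity with signal to noise over three replicate slides.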 The note with it: small-molecule microarray binding, fluorescence 635 nm; higher = more signal.
Experiment [10] deals with Concanavalin-A (Canavalia ensiformis) (UniProt P02866). The experiment in a line: ConA small-molecule binders, primary screen, artefact control for SMM control protein annotation, biochemical, small-molecule microarray, Alexa647 label, 635 nm (AID 1127).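 Further: z combines 667 nm emission intensity with signal-to-noise across three replicate slides.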 The note with it: ConA-A647 binding fluorescence, higher = more signal.

Structures are written as SMILES. Calls of active or inactive are those of the source.

Sequence of Concanavalin-A (Canavalia ensiformis) (P02866 whole entry, looked up): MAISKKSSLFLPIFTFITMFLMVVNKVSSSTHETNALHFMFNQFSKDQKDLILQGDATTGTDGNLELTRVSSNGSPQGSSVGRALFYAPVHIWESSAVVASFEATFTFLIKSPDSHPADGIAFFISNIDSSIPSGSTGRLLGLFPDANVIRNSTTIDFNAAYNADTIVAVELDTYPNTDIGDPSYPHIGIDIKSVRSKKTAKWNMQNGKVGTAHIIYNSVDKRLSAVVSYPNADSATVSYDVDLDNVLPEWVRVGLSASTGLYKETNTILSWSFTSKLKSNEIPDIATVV
Sequence of Albumin (Bos taurus) (P02769 whole entry, looked up): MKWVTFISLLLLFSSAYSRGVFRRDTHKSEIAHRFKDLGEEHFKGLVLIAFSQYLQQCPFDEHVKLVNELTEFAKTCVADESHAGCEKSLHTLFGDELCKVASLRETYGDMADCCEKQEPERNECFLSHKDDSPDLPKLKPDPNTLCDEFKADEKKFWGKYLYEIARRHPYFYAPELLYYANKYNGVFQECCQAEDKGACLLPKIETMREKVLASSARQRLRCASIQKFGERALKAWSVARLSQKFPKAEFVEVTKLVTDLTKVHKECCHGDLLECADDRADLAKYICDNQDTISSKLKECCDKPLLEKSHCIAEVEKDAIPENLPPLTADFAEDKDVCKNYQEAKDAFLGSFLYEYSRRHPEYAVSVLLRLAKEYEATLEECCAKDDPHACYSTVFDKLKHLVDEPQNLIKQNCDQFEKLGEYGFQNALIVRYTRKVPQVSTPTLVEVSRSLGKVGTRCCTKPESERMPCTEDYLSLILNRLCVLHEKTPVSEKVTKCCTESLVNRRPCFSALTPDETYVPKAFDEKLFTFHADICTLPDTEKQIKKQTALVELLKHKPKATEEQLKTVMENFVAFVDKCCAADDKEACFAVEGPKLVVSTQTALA

Regarding `CO[C@H]1O[C@H](CO)[C@@H](OC(=O)Nc2ccccc2)[C@@H]2OC(=O)[C@H](Cc3ccccc3)C/C=C/C[C@@H](Cc3ccccc3)C(=O)O[C@@H]12`, the composite z-score is 0.548 in [1]; 0.177 in experiment [3]; 0.371 in experiment [4]; 0.559 in experiment [5]; 1.28 in experiment [6]; 0.597 in experiment [7]. The composite z-score was found to be 0.921 in experiment [8], 0.152 in [9] and 0.628 in experiment [10]. Also, the composite Z-score in experiment [2] was 1.96 (inactive).

In the case of `C=CC[C@]1(C(=O)NCc2ccccc2)COC(c2ccc(OCCCO)cc2)=N1`, the composite z-score in experiment [1] was determined as 0.981; in experiment [3] it was 0.0789; in experiment [4] it was 0.114; in experiment [5], 0.84; in experiment [6] it was 2.75; in experiment [7], 1.46. Also, the composite z-score in experiment [8] is -0.297; in [9] it was -0.623; in experiment [10] it was -0.507. For the same compound, the composite Z-score in experiment [2] is 3.11 (inactive).

On to `CO[C@H]1O[C@H](CO)[C@@H](OC(=O)Nc2ccc3c(c2)OCO3)[C@@H]2OC(=O)[C@@H](Cc3ccccc3)C/C=C/C[C@H](Cc3ccccc3)C(=O)O[C@@H]12`, for which the composite z-score in experiment [1] was -0.052; in [3], 0.274; in [4], 0.0318; in experiment [5], 0.552; in experiment [6], 0.859; in experiment [7] it was 0.48. In addition, the composite z-score in experiment [8] came to 0.943; in [9], 0.455; in experiment [10], 0.921. Moreover, in experiment [2], the composite Z-score was 0.883 (inactive).

Turning to `CCCC[C@@H](O)C1=C(COC)Cn2c(=O)n(-c3ccccc3)c(=O)n2[C@H]1CO`, the composite z-score in experiment [1] is -0.0338; in experiment [3], -0.0967; in [4] it was -0.166; in experiment [5], -0.469; in [6], -0.162; in experiment [7], 0.0924. The composite z-score in experiment [8] is -0.532; in experiment [9], -0.0073; in experiment [10], -0.698. Also, the composite Z-score in [2] is 0.0894 (inactive).

As to `CCOC(=O)C1=C(C(=O)OCC)N(S(=O)(=O)CC[Si](C)(C)C)[C@H](c2ccccc2)CC1`, the composite z-score in experiment [1] was 0.565; in experiment [3], 0.112; in experiment [4] it was -0.075; in [5], 0.443; in [6], 0.727; in experiment [7], -0.102. The figures for the composite z-score in [8], in experiment [9] and in [10] were 1.3, -0.0267 and 1.14, respectively. Also, in experiment [2], the composite Z-score is -0.463 (inactive).

Take `CC(C)C[C@@H]1NC(=O)[C@@H]2C[C@H](C(=O)O)[C@H](c3ccc(O)cc3)N2C1=O`: the composite z-score in experiment [1] was -1.01; in experiment [3], 0.0488; in experiment [4], -0.106; in [5], 0.558; in experiment [6], 0.68; in [7], 0.186. Further, the figures for the composite z-score in experiment [8], in experiment [9] and in [10] were 1.31, 1.15 and 1.21, respectively. Further, the composite Z-score in experiment [2] is 0.102 (inactive).

For `C=CC[C@]1(C(=O)NCCCOC)N=C(c2ccc(OCCCO)cc2)O[C@H]1c1ccccc1`, the composite z-score was 0.812 in [1]; 0.0522 in [3]; -0.131 in [4]; 0.783 in [5]; 2.66 in experiment [6]; 0.648 in experiment [7]. The results for the composite z-score in experiment [8], in experiment [9] and in experiment [10] were 1.07, -1.08 and 0.335, respectively. The composite Z-score in experiment [2] is -0.397 (inactive).

Turning to `[N-]=[N+]=NCc1ccccc1C[C@@]1(C(=O)O)N=C(c2ccc(OCCCO)cc2)O[C@@H]1c1ccccc1CN=[N+]=[N-]`, the composite z-score is 0.516 in [1]; 0.244 in experiment [3]; -0.0716 in experiment [4]; 0.573 in [5]; 0.0091 in experiment [6]; 0.0036 in experiment [7]. Moreover, the composite z-score in experiment [8] was 1.31; in experiment [9], -0.0541; in experiment [10] it was 1.11. In addition, in experiment [2], the composite Z-score is 0.259 (inactive).

Take `Cc1c(NC(=O)/C(C#N)=C/c2ccc(Cl)cc2)c(=O)n(-c2ccccc2)n1C`: the composite z-score in experiment [1] is 0.87; in experiment [3] it was 0.029; in experiment [4], -0.145; in [5], 0.229; in experiment [6] it was 1.65; in [7] it was 0.761. For the same compound, the composite z-score is 0.396 in experiment [8], 0.122 in [9] and 0.736 in [10]. Moreover, in experiment [2], the composite Z-score is 1.5 (inactive).

Turning to `COCCOC(=O)N1C(=O)[C@@]2(c3cc(C#CCC(C(=O)OC)C(=O)OC)ccc31)[C@H](C(N)=O)[C@H]1C(=O)O[C@H](c3ccccc3)[C@H](c3ccccc3)N1[C@@H]2c1ccc(OCCO)cc1`, the composite z-score in experiment [1] was 0.483; in experiment [3], 0.0271; in experiment [4], -0.0984; in experiment [5], 0.565; in experiment [6], 1.87; in [7], 0.307. The composite z-score in experiment [8] stood at 1.29; in [9] it was 0.519; in [10] it was 1.07. In addition, in experiment [2], the composite Z-score was -0.0102 (inactive).

Regarding `CCCCNC(=O)c1ccc(C#C[Si](C)(C)C)c(OC(C)=O)c1`, the composite z-score in [1] was -0.175; in experiment [3], -0.0328; in [4], -0.154; in experiment [5], -0.14; in [6] it was 0.353; in [7], 0.0462. The composite z-score in [8] is 0.469; in [9], 0.782; in experiment [10], 0.0668. The composite Z-score in experiment [2] is 0.378 (inactive).

For `COCCCN1C(=O)[C@@]2(Cc3ccccc31)c1ccccc1C(=O)N(Cc1ccccc1OC)[C@H]2c1ccc(CO)cc1`, the composite z-score in [1] is 0.345; in [3] it was -0.147; in [4] it was -0.101; in experiment [5], 0.799; in experiment [6] it was 0.374; in experiment [7] it was 1.34. Besides, the composite z-score in experiment [8] is -0.0726; in experiment [9] it was -1.21; in experiment [10], 0.254. Also, in [2], the composite Z-score was 0.449 (inactive).

`Cc1ccccc1C(O)C1C=CC2C(=O)N(c3ccccc3)C(=O)C2N1Nc1ccccc1F` (stereo not given): the composite z-score in [1] was 1.03; in [3], 0.195; in experiment [4], 0.161; in experiment [5], 0.77; in [6], 3.01; in experiment [7] it was -0.0703. Moreover, the composite z-score is 1.23 in experiment [8], -0.52 in experiment [9] and 1.09 in [10]. Further, the composite Z-score in experiment [2] was 0.805 (inactive).
